The results in this text go back to ChEMBL document CHEMBL3988442, “University of Dundee, Small-Polar-MMV Screening Library” (2021).

Structures are written as SMILES.

The first assay is filed under the species Homo sapiens. Nature of the assay: To identify inhibition of the IFN signalling (Jak-Stat) pathway via expression of an eGFP reporter gene under the control of an IFN-stimulated response element (ISRE) containing MxA promoter. The format is functional. On the set-up: scale not given: direction of the effect not stated beside the values. As to conditions: 30 µM. (A reporter such as luciferase makes a cellular process visible.)
Take `CC(c1ccco1)N(C)Cc1nc2c(cnn2C)c(=O)[nH]1` (stereo not given): the Percent Effect amounted to 11.7%.

As for `CCn1nc(C)c2nnn(CC(=O)Nc3cccc(Cl)c3)c(=O)c21`, the Percent Effect was -22.7%.

`CCCC(=O)NCc1cc(Br)c(OC)c(OC)c1`: the Percent Effect came out at 25.5%.

In the case of `CC(=O)N(C)CC(=O)Nc1cccc(N2CCN(CC3CC3)CC2)c1`, the Percent Effect worked out at 4.97%.

As for `CS(=O)(=O)N1CC[C@H]2[C@H](C[C@@H](Cn3cncn3)N2CC2CC2)C1`, the Percent Effect is -4%.

For the molecule `COc1ccnc(N2CCN(C(=O)CN3CCCC3=O)CC2)n1`, the Percent Effect was found to be 2.97%.

As to `Cc1cc(C)n(CC2CCCCN2Cc2cscn2)n1` (stereo not given), the Percent Effect was found to be 12.4%.

Consider `O=C(CC1CCCC1)N1CCCC(c2n[nH]c3nccnc23)C1` (stereo not given), for which the Percent Effect was determined as 13.3%.

On to `CCc1ccc(CN2CC[C@H]3C[C@H](c4nnc(C)[nH]4)O[C@@H]3C2)o1`, for which the Percent Effect amounted to 9.84%.

As for `CN(C)CCNC(=O)c1cc(-c2cnc(N3CCCC3)nc2)cn1C`, the Percent Effect came out at 45.6%.

Regarding `Cc1cnn(CCNCc2ccccc2C#N)c1`, the Percent Effect was found to be 14.9%.

Regarding `Cc1ccc(CN2CCC3(C2)C(=O)N(CC(C)C)c2ccccc23)s1` (stereo not given), the Percent Effect was 7.39%.

As to `NC(=O)Nc1cccc(Oc2ccccn2)c1`, the Percent Effect stood at 0.913%.

With `CC(CNC(=O)Nc1cn[nH]c1)N1CCc2ccccc2C1` (stereo not given), the Percent Effect worked out at 12.5%.

Take `O=C(CCc1ccc(Br)cc1F)NS(=O)(=O)c1ccc2c(c1)OCCO2`: the Percent Effect was determined as 18.6%.

Turning to `CC(NC(N)=O)C(=O)N1CCCN(Cc2nccn2C(C)C)CC1` (stereo not given), the Percent Effect is -2.71%.

In the case of `CN1Cc2c(C(=O)Nc3cccnc3)ncn2-c2ccccc2S1(=O)=O`, the Percent Effect is -3.68%.

On to `CN(C(=O)NCCCN1CCCC1)C1CCN(c2ccccc2)C1=O` (stereo not given), for which the Percent Effect amounted to 24.5%.

Regarding `CCSCCC(=O)Nc1ncn(Cc2cccnc2)n1`, the Percent Effect came to 9.04%.

As to `CNC(=O)[C@@]12CCO[C@@H]1CCN(S(=O)(=O)c1cccc(C)c1)C2`, the Percent Effect is 11.1%.

Turning to `CCC1CN(CC(=O)Nc2sccc2C#N)CCO1` (stereo not given), the Percent Effect was -2.35%.

As to `CCn1c(C(=O)N2CCN(CC(C)O)CC2)cc2ccccc21` (stereo not given), the Percent Effect was -0.229%.

Turning to `O=C(NCCCN1CCCC1)c1n[nH]c(=O)c2ccccc12`, the Percent Effect was 11.3%.

On to `COCC1CCCN(C(=O)c2cc(Cn3ccc4ccccc43)[nH]n2)C1` (stereo not given), for which the Percent Effect is -41.3%.

For the molecule `CC(C)S(=O)(=O)NCC1CCCN(C(=O)c2ccc3c(c2)CCC3)C1` (stereo not given), the Percent Effect was found to be 16.7%.

As to `N#Cc1c(F)cccc1N1CCC(NS(=O)(=O)c2cccs2)CC1`, the Percent Effect amounted to 34.2%.

For `CNc1nc2c(c(C(=O)N3CCCC3)n1)CN(Cc1nccn1C)CC2`, the Percent Effect was 8.05%.

With `CC(C)CCN1CN=C(NS(=O)(=O)c2ccc(F)cc2)NC1`, the Percent Effect is -4.88%.

For `CN(Cc1ncc(C(C)(C)C)o1)C1CCCN(c2cccnn2)C1` (stereo not given), the Percent Effect was 2.64%.

Consider `Cc1nc2cc(C3CCN(Cc4cccc(F)c4F)C3)nn2c(O)c1C` (stereo not given), for which the Percent Effect came to 10.8%.

Regarding `CCS(=O)(=O)CCN1CCCC1c1noc(C2CC2)n1` (stereo not given), the Percent Effect turned out to be 38.5%.

Consider `Cc1nc(Cn2nc(C3CCNCC3)n(Cc3ccccc3)c2=O)no1`, for which the Percent Effect is 26.5%.

Consider `CN(C)C(=O)COC1COC2(CCN(S(C)(=O)=O)CC2)C1` (stereo not given), for which the Percent Effect was -9.56%.

In the case of `CCNC(=O)NC(=O)CSC(C)c1c(F)cccc1F` (stereo not given), the Percent Effect was found to be 10.5%.

Regarding `Cn1cccc1CNC(=O)CCCc1nnc2ccccn12`, the Percent Effect was -1.85%.

In the case of `Cc1cccc(CN(Cc2ccc(C)o2)C2CC(C)(C)NC(C)(C)C2)n1`, the Percent Effect was 1.42%.

As for `Cc1ccc(C2CSCCN2C(=O)c2ccsc2)o1` (stereo not given), the Percent Effect is -0.446%.

As to `Cc1csc(N2CCN(C(=O)CCC(=O)c3ccc(C)s3)CC2)n1`, the Percent Effect is 23%.

Take `O=C(c1cnccn1)N1C[C@@H]2CC[C@H](C1)N(C(=O)Cc1ccsc1)C2`: the Percent Effect was determined as 8.73%.

Consider `Cc1ncsc1C(=O)N1CCCC(c2noc(C(C)C)n2)C1` (stereo not given), for which the Percent Effect was 7.22%.

The target in a further assay is T1, Tyrosyl-tRNA synthetase, putative (Trypanosoma cruzi (strain CL Brener)) (UniProt Q4DSP6).
T1 sequence (whole entry): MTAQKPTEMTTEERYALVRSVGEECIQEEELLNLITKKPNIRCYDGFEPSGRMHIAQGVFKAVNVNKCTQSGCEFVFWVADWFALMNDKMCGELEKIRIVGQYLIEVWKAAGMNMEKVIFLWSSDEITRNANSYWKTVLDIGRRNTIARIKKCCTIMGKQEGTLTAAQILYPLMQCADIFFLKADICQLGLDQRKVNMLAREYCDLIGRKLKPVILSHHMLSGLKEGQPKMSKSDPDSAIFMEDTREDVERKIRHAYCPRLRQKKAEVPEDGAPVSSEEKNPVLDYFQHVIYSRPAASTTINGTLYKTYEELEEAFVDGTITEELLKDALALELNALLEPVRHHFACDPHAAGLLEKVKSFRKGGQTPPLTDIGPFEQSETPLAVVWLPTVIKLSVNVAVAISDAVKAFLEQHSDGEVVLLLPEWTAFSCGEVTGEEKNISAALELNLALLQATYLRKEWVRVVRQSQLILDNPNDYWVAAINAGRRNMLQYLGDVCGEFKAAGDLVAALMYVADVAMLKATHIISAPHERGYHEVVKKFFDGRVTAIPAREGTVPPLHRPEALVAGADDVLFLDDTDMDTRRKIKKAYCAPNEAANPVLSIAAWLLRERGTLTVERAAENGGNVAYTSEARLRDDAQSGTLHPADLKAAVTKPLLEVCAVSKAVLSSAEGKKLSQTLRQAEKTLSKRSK
Nature of the assay: Trypanosoma cruzi tyrosyl tRNA synthetase (TcYRS) _High Tyrosine SOP. The assay is classed as functional. On the set-up: scale not given: in the data most compounds retested in dose-response had high values. As to conditions: 30 µM.
As to `CC(c1ccco1)N(C)Cc1nc2c(cnn2C)c(=O)[nH]1` (stereo not given), the Percent Effect is -8.91%.

Take `CCn1nc(C)c2nnn(CC(=O)Nc3cccc(Cl)c3)c(=O)c21`: the Percent Effect was 6.35%.

In the case of `CCCC(=O)NCc1cc(Br)c(OC)c(OC)c1`, the Percent Effect turned out to be 2.73%.

For the molecule `CC(=O)N(C)CC(=O)Nc1cccc(N2CCN(CC3CC3)CC2)c1`, the Percent Effect was 3.23%.

On to `CS(=O)(=O)N1CC[C@H]2[C@H](C[C@@H](Cn3cncn3)N2CC2CC2)C1`, for which the Percent Effect amounted to 3.23%.

Consider `COc1ccnc(N2CCN(C(=O)CN3CCCC3=O)CC2)n1`, for which the Percent Effect amounted to 8.37%.

On to `Cc1cc(C)n(CC2CCCCN2Cc2cscn2)n1` (stereo not given), for which the Percent Effect was 7.62%.

In the case of `O=C(CC1CCCC1)N1CCCC(c2n[nH]c3nccnc23)C1` (stereo not given), the Percent Effect stood at 3.23%.

On to `CCc1ccc(CN2CC[C@H]3C[C@H](c4nnc(C)[nH]4)O[C@@H]3C2)o1`, for which the Percent Effect amounted to 0%.

As for `CN(C)CCNC(=O)c1cc(-c2cnc(N3CCCC3)nc2)cn1C`, the Percent Effect amounted to 0%.

Regarding `Cc1cnn(CCNCc2ccccc2C#N)c1`, the Percent Effect is -1.98%.

`Cc1ccc(CN2CCC3(C2)C(=O)N(CC(C)C)c2ccccc23)s1` (stereo not given): the Percent Effect was found to be 10.9%.

Turning to `NC(=O)Nc1cccc(Oc2ccccn2)c1`, the Percent Effect stood at 3.19%.

On to `CC(CNC(=O)Nc1cn[nH]c1)N1CCc2ccccc2C1` (stereo not given), for which the Percent Effect amounted to 9.52%.

As to `O=C(CCc1ccc(Br)cc1F)NS(=O)(=O)c1ccc2c(c1)OCCO2`, the Percent Effect was -18.8%.

Consider `CC(NC(N)=O)C(=O)N1CCCN(Cc2nccn2C(C)C)CC1` (stereo not given), for which the Percent Effect was 0%.

Take `CN1Cc2c(C(=O)Nc3cccnc3)ncn2-c2ccccc2S1(=O)=O`: the Percent Effect was found to be 0%.

`CN(C(=O)NCCCN1CCCC1)C1CCN(c2ccccc2)C1=O` (stereo not given): the Percent Effect came out at 4.41%.

On to `CCSCCC(=O)Nc1ncn(Cc2cccnc2)n1`, for which the Percent Effect was determined as 4.92%.

Consider `CNC(=O)[C@@]12CCO[C@@H]1CCN(S(=O)(=O)c1cccc(C)c1)C2`, for which the Percent Effect was 1.08%.

As to `CCC1CN(CC(=O)Nc2sccc2C#N)CCO1` (stereo not given), the Percent Effect was determined as 4.41%.

As to `CCn1c(C(=O)N2CCN(CC(C)O)CC2)cc2ccccc21` (stereo not given), the Percent Effect turned out to be 3.88%.

As for `O=C(NCCCN1CCCC1)c1n[nH]c(=O)c2ccccc12`, the Percent Effect came to 6.8%.

In the case of `COCC1CCCN(C(=O)c2cc(Cn3ccc4ccccc43)[nH]n2)C1` (stereo not given), the Percent Effect is 14%.

With `CC(C)S(=O)(=O)NCC1CCCN(C(=O)c2ccc3c(c2)CCC3)C1` (stereo not given), the Percent Effect was found to be 1.07%.

As to `N#Cc1c(F)cccc1N1CCC(NS(=O)(=O)c2cccs2)CC1`, the Percent Effect is -15.1%.

`CNc1nc2c(c(C(=O)N3CCCC3)n1)CN(Cc1nccn1C)CC2`: the Percent Effect is 7.29%.

Consider `CC(C)CCN1CN=C(NS(=O)(=O)c2ccc(F)cc2)NC1`, for which the Percent Effect came to 5.29%.

Consider `CN(Cc1ncc(C(C)(C)C)o1)C1CCCN(c2cccnn2)C1` (stereo not given), for which the Percent Effect turned out to be 12.3%.

As to `Cc1nc2cc(C3CCN(Cc4cccc(F)c4F)C3)nn2c(O)c1C` (stereo not given), the Percent Effect is 3.23%.

Regarding `CCS(=O)(=O)CCN1CCCC1c1noc(C2CC2)n1` (stereo not given), the Percent Effect was -0.493%.

Consider `Cc1nc(Cn2nc(C3CCNCC3)n(Cc3ccccc3)c2=O)no1`, for which the Percent Effect was determined as 3.7%.

`CN(C)C(=O)COC1COC2(CCN(S(C)(=O)=O)CC2)C1` (stereo not given): the Percent Effect stood at 4.32%.

Consider `CCNC(=O)NC(=O)CSC(C)c1c(F)cccc1F` (stereo not given), for which the Percent Effect stood at 0.546%.

Take `Cn1cccc1CNC(=O)CCCc1nnc2ccccn12`: the Percent Effect was 3.17%.

With `Cc1cccc(CN(Cc2ccc(C)o2)C2CC(C)(C)NC(C)(C)C2)n1`, the Percent Effect turned out to be 3.23%.

As for `Cc1ccc(C2CSCCN2C(=O)c2ccsc2)o1` (stereo not given), the Percent Effect is 1.07%.

As for `Cc1csc(N2CCN(C(=O)CCC(=O)c3ccc(C)s3)CC2)n1`, the Percent Effect amounted to 7.39%.

As for `O=C(c1cnccn1)N1C[C@@H]2CC[C@H](C1)N(C(=O)Cc1ccsc1)C2`, the Percent Effect is 5.38%.

For the molecule `Cc1ncsc1C(=O)N1CCCC(c2noc(C(C)C)n2)C1` (stereo not given), the Percent Effect is 6.32%.
